# Laboratory results: PubChem BioAssay (NCI)
# About 83,000 compounds went through this panel and 20% of them were active in at least one assay; those are over-represented in the sample as a whole.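 Treatment: one concentration, 48 hours, 96-well format. Scoring: percent growth, with anything below 10 considered active.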 Unmarked numbers belong to inactive results. The source made the active and inactive calls.
# Tested on: MOLT-4 leukemia
# Experiment: NCI-60 one-dose screen, 48 h (100 = growth as untreated, 0 = no growth, -100 = all killed)
# Settings: 10 µM unless noted
# Protocol: Growth inhibition of the MOLT-4 human tumor cell line is measured as a screen for anti-cancer activity. Cells are grown in 96 well plates and exposed to the test compound for 48 hours. Compounds are tested at a single concentration, which is 10^-5 M for most compounds. The reported endpoint is percent growth (GI% or GIPRCNT), where numbers from 0 - 100% represent growth inhibition, and numbers from -100% - 0 represent cell death. For example, a value of 40 represents 60% growth inhibition. A value of 0 means no net growth occurred over the course of the experiment. A value of -40 indicates 40% of cells at the beginning of the experiment died by the end of the experiment. A value of -100 means all cells are dead at the end of the experiment.
# NCI-60 Human Tumor Cell Lines Screen was performed using the standard one-dose NCI protocol, which is described in more detail at https://dtp.cancer.gov/discovery_development/nci-60/default.htm.
# Compounds with GIPRCNT values below 10 were considered active. Activity score was based on GIPRCNT using the following formula: […]
# Score is 0 for GIPRCNT values of 100 or above, 50 for GIPRCNT values of 0, and 100 for GIPRCNT values of -100.
row,Structure (SMILES),growth
1,CN(C)c1nc(NCCNS(=O)(=O)c2ccc(C3=Nc4c(N)nc(N)nc4NC(c4ccc(Cl)cc4)C3)cc2)nc(Nc2ccc(F)cc2)n1 (stereo not given),7.27% (active)
2,COc1cc2oc(-c3cccc(NC(=O)[C@H](Cc4ccccc4)NC(=O)OC(C)(C)C)c3)cc(=O)c2c(OC)c1OC,9.42% (active)
3,COc1cc2nc(SCc3ccccc3)n(-c3ccc(Cl)cc3)c(=O)c2cc1OC,43.1%
4,C=C1CC[C@@H]2[C@]3(C)COC(c4cn[nH]c4-c4ccc(OC)cc4)O[C@@H]3CC[C@@]2(C)[C@@H]1C/C=C1/C(=O)OCC1O (stereo not given in full),8.3% (active)
5,Cn1cc(-c2cc(N)n3nc(-c4c[nH]c5ccccc45)cc3n2)c2cccnc21,-29.4% (active)
6,Cc1ccccc1[C@H]1C(C(=O)c2ccc(Cl)cc2)C2(N[C@@H]1c1ccccc1)C(=O)Nc1ccccc12 (stereo not given in full),-18% (active)
7,C=C1CCC2C3(C)COC(c4ccco4)OC3CCC2(C)C1CC(Sc1ccccc1)C1=CCOC1=O (stereo not given),16.9%
8,COc1ccc(C(SCCNCc2cc(N(C)C)ccn2)(c2ccccc2)c2ccccc2)cc1,9.51% (active)
9,CC(=O)Oc1ccc(/C=C/C(=O)N[C@@H](Cc2ccccc2)C(O)C(=O)NCc2ccccc2)cc1OC(C)=O (stereo not given in full),55.5%
10,C#C[C@]1(O)CC[C@H]2[C@@H]3CC=C4c5sc(-c6ccc([N+](=O)[O-])cc6)nc5CC[C@]4(C)[C@H]3CC[C@@]21C,10%
11,CNC(=O)c1cc(Oc2ccc3nc(NC(=O)Nc4cccc(OC(F)(F)F)c4)sc3c2)ccn1,50.9%
12,O=C(CN1C(=O)/C(=C/c2ccccc2F)SC1=S)N1CCOCC1,77.7%
13,O=C(Cn1c(/C=C/c2ccccc2)nc2ccccc2c1=O)Nc1ccccc1,73%
14,CN(C)CCOc1ccc(C(=O)C2[C@H](c3ccc(Cl)cc3)[C@@H](c3ccccc3)NC23C(=O)Nc2ccccc23)cc1 (stereo not given in full),-32.8% (active)
15,CN(C)CCn1c2ccccc2c2nc3cc(C(F)(F)F)ccc3nc21,23.8%
16,O=C(COc1ccc(NC(=O)Nc2ccccc2)cc1)N=Nc1c(O)[nH]c2ccc([N+](=O)[O-])cc12,3.7% (active)
17,Cc1occc1C(=O)NN1C(=O)/C(=C/C=C/c2ccc([N+](=O)[O-])o2)SC1=S,5.26% (active)
18,CCN(CC)C(=O)N/C(N)=N/c1nc2ccccc2s1,-4.3% (active)
19,Cc1ccc2c(N)c(C(=O)Nc3ccc(OC(F)(F)F)cc3)sc2n1,63.1%
20,COc1c(F)ccc(C(=O)Nc2ccc3nc(NC(=O)C4CCCN(S(=O)(=O)c5ccc(Br)c(F)c5)C4)sc3c2)c1F (stereo not given),42.5%

row,Structure (SMILES),growth
1,CN(C)c1nc(NCCNS(=O)(=O)c2ccc(C(=O)/C=C/c3ccc(C(F)(F)F)cc3)cc2)nc(Nc2ccc(F)cc2)n1,0.0408% (active)
2,Cc1sc2c(c1C)C(c1ccc(Cl)cc1)=N[C@@H](CC(=O)NCCCCCNC(=O)COc1ccc(C3CCC(=O)NC3=O)cc1)c1nnc(C)n1-2 (stereo not given in full),16.4%
3,C=C1CCC2C3(C)COC(c4ccccc4)OC3CCC2(C)C1CC(NCc1ccccc1)C1=CCOC1=O (stereo not given),61.1%
4,O=C(O)c1ccc(-c2ccc(/C=N/NC(=O)c3[nH]c4ccc(Br)cc4c3-c3ccccc3)o2)cc1,14.1%
5,COc1ccc(-c2nc3cc(C)ccc3n2CC(=O)N=Nc2c(O)[nH]c3ccccc23)cc1,13.2%
6,C=C1CC[C@@H]2[C@]3(C)COC(c4cn[nH]c4-c4ccc(C)cc4)O[C@@H]3CC[C@@]2(C)[C@@H]1C/C=C1/C(=O)OCC1O (stereo not given in full),13.9%
7,Cc1ccc(C(=O)NN2C(=O)/C(=C/C=C/c3ccc([N+](=O)[O-])o3)SC2=S)cc1,9.73% (active)
8,CCCCCCCCc1ccc(C(=O)Nc2ccc(C)cc2C(=O)O)cc1C,90.8%
9,C(=C\c1cc(/C=C/c2ccccc2)c2ccccc2n1)/c1ccccc1,32.1%
10,CN1CCc2c(sc3ncnc(N/N=C/c4ccc(Cl)cc4Cl)c23)C1,1.96% (active)
11,C=C1CCC2C3(C)COC(c4ccc(F)cc4)OC3CCC2(C)C1C/C=C1/C(=O)OCC1O (stereo not given),8.65% (active)
12,S=C(NCCc1ccccc1)Nc1ccc(OCc2nc3ccccc3[nH]2)cc1,100%
13,C=C1CC[C@@H]2[C@]3(C)COC(c4cn[nH]c4-c4cccc(Cl)c4)O[C@@H]3CC[C@@]2(C)[C@@H]1C/C=C1/C(=O)OCC1O (stereo not given in full),12.7%
14,Cc1ccc(C2=NN(c3nc(-c4cc5ccccc5oc4=O)cs3)C(c3ccc(C)cc3)C2)cc1 (stereo not given),98.5%
15,COc1ccc2[nH]cc(-c3nnc(N)nc3-c3cn(C)c4ncc(Br)cc34)c2c1,56.6%
16,CCCCSc1nc(NCCc2c[nH]c3ccccc23)c(C#N)c(-c2ccc(F)cc2)n1,36.5%
17,Brc1ccc(-c2n(Cc3ccc4ccccc4c3)c(-c3ccccc3)c(-c3ccccc3)[n+]2Cc2ccc3ccccc3c2)cc1,-5.89% (active)
18,COc1ccc(NC(=O)[C@@H](N)Cc2ccccc2)cc1C(=O)Nc1cccc(C2CC(=O)c3c(cc(OC)c(OC)c3OC)O2)c1 (stereo not given in full),19.5%
19,COc1ccc2[nH]c(=O)c(CSc3nccc(-c4ccc(OC)c(OC)c4)n3)cc2c1,7.07% (active)
20,C=C1CC[C@@H]2[C@]3(C)COC(c4ccccc4)O[C@@H]3CC[C@@]2(C)[C@@H]1C/C=C1/C(=O)OCC1OC(C)=O (stereo not given in full),-28.7% (active)
